According to PubChem BioAssay (NCATS):
Where “and” joins values, the source holds several entries; their conditions need not be identical. Identical values can stand only once. Inconclusive results are not listed. Calls of active or inactive are those of the source. Unless noted, the call rests on the fitted dose curve; in most records, active means well fitted activation curve with a large enough effect in the main read-out, with a control signal flat (not every such curve was filed as active); inconclusive means small, poorly fitted or top-dose-only effect, or effect the other way, or a change in a side signal; inactive means flat fitted curve, though single readings scatter.

Target: 3',5'-cyclic-AMP phosphodiesterase 4B (Homo sapiens) (UniProt Q07343)
Assay: qHTS Assay for Inhibitors of PDE-IV (AID 607); further: % of control where 0% means no effect
Conditions: HEK293 ACTOne CNG channel cells, membrane potential fluorescence; series mostly up to 22.9 µM; activation (PDE inhibition): at the top concentration
Outline: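 HEK293 ACTOne cells with CNG channel (1000/well), endogenous PDE4; membrane potential dye, compounds up to 22.9 uM final. Fluorescence Ex 535/Em 590; RO 20-1724 (100 uM final) as reference.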

3',5'-cyclic-AMP phosphodiesterase 4B (Homo sapiens), sequence (Q07343 whole entry, looked up): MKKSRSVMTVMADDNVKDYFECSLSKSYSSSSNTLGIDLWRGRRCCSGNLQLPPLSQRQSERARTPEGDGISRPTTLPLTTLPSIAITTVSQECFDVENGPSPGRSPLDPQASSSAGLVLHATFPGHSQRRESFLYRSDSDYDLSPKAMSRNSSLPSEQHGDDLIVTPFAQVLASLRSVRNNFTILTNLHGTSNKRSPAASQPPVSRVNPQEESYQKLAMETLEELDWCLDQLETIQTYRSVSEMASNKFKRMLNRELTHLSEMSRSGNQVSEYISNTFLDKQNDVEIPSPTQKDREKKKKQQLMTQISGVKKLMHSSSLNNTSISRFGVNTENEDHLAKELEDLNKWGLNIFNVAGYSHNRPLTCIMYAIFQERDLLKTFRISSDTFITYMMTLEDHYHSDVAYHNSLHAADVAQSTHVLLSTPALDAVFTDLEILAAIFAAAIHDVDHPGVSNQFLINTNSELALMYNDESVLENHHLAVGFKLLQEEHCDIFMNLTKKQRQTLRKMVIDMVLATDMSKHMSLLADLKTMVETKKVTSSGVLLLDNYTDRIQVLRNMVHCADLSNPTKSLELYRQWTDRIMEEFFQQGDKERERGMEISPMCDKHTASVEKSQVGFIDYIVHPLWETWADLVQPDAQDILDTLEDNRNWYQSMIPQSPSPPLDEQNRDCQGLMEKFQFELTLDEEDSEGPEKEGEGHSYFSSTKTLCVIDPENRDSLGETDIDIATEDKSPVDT

Activation (PDE inhibition), inactive:
CN(C)C(=O)c1ccc(-c2nc(NCc3cccnc3)c3ccccc3n2)cc1 17.3%
N#Cc1cccc(NC(=O)N2CC3(CCN(C(=O)c4cccc(F)c4)CC3)C2)c1 1.17%
CC(C)NC(=O)N1CCC2(CC1)CCN(C(=O)c1cnccn1)CC2 -2.39%
Cc1cccc(CNc2cc(-c3cccc(NS(C)(=O)=O)c3)ncn2)c1 24%
COc1ccc(C(=O)N2CCC3(CC2)CN(c2ccccn2)C3)cc1 -13%
Cc1noc(C)c1-c1nccc(N2CCNCC2)n1 9.34%
c1ccc(Nc2ncnc3ccc(-c4cccnc4)cc23)cc1 -4.19%
CS(=O)(=O)N1CCC[C@@]2(CCN(c3ccncc3)C2)C1 0.996%
O=C(c1ccncc1)N1CCC[C@@]2(CCN(c3cccc(-c4ccccc4)c3)C2)C1 24%
O=C(c1csnn1)N1CCC2(CCCN(c3ccncc3)C2)CC1 -5.32%
N#Cc1ccc(CN2CCCC3(CCN(C(=O)c4cc(C(F)(F)F)cc(C(F)(F)F)c4)CC3)C2)cc1 -6.51%
N#Cc1ccccc1-c1ccc2ncnc(NCc3cccs3)c2c1 1.62%
CN(C)C(=O)c1ccc(-c2ccc3ncnc(NCc4cccnc4)c3c2)cc1 1.76%
CN(C)Cc1ccccc1-c1cncnc1NCc1ccccc1 6.5%
O=C(c1cnccn1)N1CCC2(CCN(Cc3ccncc3)CC2)CC1 -2.52%
O=C(Nc1cccc(F)c1)N1CCC2(CC1)CCN(C(=O)c1cc(C(F)(F)F)cc(C(F)(F)F)c1)CC2 4.16%
N#Cc1ccc(CN2CCCC3(CCNCC3)C2)cc1 11.5%
O=C(Nc1ccccc1)N1CCCC2(CCNCC2)C1 1.03%
O=S(=O)(c1ccccc1)N1CCC2(CCN(c3ccncc3)CC2)CC1 23.3%
CN(C)Cc1ccccc1-c1ccc2ncnc(NC3CC3)c2c1 8.7%
Cc1ccccc1-c1cncnc1N1CCNCC1 5.95%
COCC(=O)N1CCC2(CC1)CN(Cc1nccs1)C2 -2.67%
O=C(Oc1ccccc1)N1CCC2(CCCN(c3ccncc3)C2)CC1 29.5%
COc1cccc(-c2nc(N3CCNCC3)c3ccccc3n2)c1 7.67%
COc1ccc(NC(=O)N2CC[C@@]3(CCCN(C(=O)c4ccncc4)C3)C2)cc1 6.66%
O=c1c(-c2cc(F)cc(F)c2)nc2cnc(Oc3ccccc3)nc2n1C[C@H]1CCCO1 26.5%
COCCn1c(=O)c(-c2ccc(F)cc2)nc2cnc(Oc3ccc(OC)cc3)nc21 -7.45%
c1ccc(C(c2ccccc2)N2CC3(CCNCC3)C2)cc1 17.2%
CS(=O)(=O)N1CCC2(CCCN(Cc3ccccc3)C2)CC1 12.5%
Cc1cccc(CNc2ccnc(-c3cccc(NS(C)(=O)=O)c3)n2)c1 5.46%
COc1ccccc1CN1CCC2(CC1)CCN(C(=O)c1cc(C(F)(F)F)cc(C(F)(F)F)c1)CC2 28%
COc1ccc(NC(=O)N2CCC3(CC2)CCN(C(=O)c2cc(C(F)(F)F)cc(C(F)(F)F)c2)CC3)cc1 1.87%
O=c1c(CCc2ccccc2)nc2cnc(N3CCOCC3)nc2n1C[C@H]1CCCO1 10.4%

Potency, inactive:
CC[C@@]12CCCN3CCc4c(n(c5ccccc45)C(=O)C1)[C@H]32

Target: Cytochrome P450 3A4 (Homo sapiens) (UniProt P08684)
Assay: qHTS Assay for Inhibitors and Substrates of Cytochrome P450 3A4 (AID 884; active means well fitted curve in the direction sought with a large enough effect; an effect the other way counts as inactive or inconclusive; further: nearly all actives have a fitted effect of over 50% in size; further: potency means the concentration at half of the fitted maximal effect; on activity change, negative = inhibition: on the % scale 0 is the no-effect control and ±100 the full control effect)
Conditions: recombinant CYP3A4, Luciferin-PPXE luminescence; series mostly up to 57.1 µM; activity change, negative = inhibition: at the top concentration
Outline: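 Luminescent readout of luciferin produced by CYP3A4 (20 nM) dealkylation of Luciferin-PPXE, 25 uM (its KM). NADPH-driven reaction ran 60 min at RT after 10 min compound preincubation; data scaled to 57 uM ketoconazole as 100% inhibition.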

Cytochrome P450 3A4 (Homo sapiens), sequence (P08684 whole entry, looked up): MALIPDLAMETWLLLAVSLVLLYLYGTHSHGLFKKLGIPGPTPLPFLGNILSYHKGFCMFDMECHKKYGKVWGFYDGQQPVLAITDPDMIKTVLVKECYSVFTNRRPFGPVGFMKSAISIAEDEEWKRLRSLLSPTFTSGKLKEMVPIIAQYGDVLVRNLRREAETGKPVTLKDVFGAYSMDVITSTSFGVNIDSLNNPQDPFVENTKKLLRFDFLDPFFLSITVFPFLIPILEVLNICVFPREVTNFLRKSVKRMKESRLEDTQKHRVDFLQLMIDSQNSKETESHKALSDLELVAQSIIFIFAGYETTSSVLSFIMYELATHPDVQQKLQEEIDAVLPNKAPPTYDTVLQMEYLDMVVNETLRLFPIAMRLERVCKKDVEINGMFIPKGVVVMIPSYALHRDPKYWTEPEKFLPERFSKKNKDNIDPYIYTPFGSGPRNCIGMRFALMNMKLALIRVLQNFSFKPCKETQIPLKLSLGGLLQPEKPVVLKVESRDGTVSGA

Activity change, negative = inhibition, inactive:
N#Cc1cccc(NC(=O)N2CC3(CCN(C(=O)c4cccc(F)c4)CC3)C2)c1 62.8%
COCC(=O)N1CCC2(CC1)CN(Cc1nccs1)C2 -43.9%
c1ccc(C(c2ccccc2)N2CC3(CCNCC3)C2)cc1 37.9%

Potency, active:
Cc1cccc(CNc2cc(-c3cccc(NS(C)(=O)=O)c3)ncn2)c1 2000 nM
c1ccc(Nc2ncnc3ccc(-c4cccnc4)cc23)cc1 2510 nM
CS(=O)(=O)N1CCC[C@@]2(CCN(c3ccncc3)C2)C1 7940 nM

Target: Cytochrome P450 3A4 (Homo sapiens) (UniProt P08684)
Assay: qHTS Assay for Activators of Cytochrome P450 3A4 (AID 885; active means well fitted curve in the direction sought with a large enough effect; an effect the other way counts as inactive or inconclusive; further: nearly all actives have a fitted effect of over 65% in size; further: potency means the concentration at half of the fitted maximal effect)
Conditions: recombinant CYP3A4, Luciferin-PPXE luminescence, 60 min; series mostly up to 57.1 µM; activity change, positive = activation: at the top concentration
Outline: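 Human CYP3A4 dealkylates Luciferin-PPXE to luciferin, which luciferase detection converts to light. Substrate was at its KM (25uM), buffer 200mM KPO4, reaction 60 min at RT.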

Activity change, positive = activation, inactive:
CN(C)C(=O)c1ccc(-c2nc(NCc3cccnc3)c3ccccc3n2)cc1 -87%
Cc1cccc(CNc2cc(-c3cccc(NS(C)(=O)=O)c3)ncn2)c1 -62.3%
c1ccc(Nc2ncnc3ccc(-c4cccnc4)cc23)cc1 -94.9%
CS(=O)(=O)N1CCC[C@@]2(CCN(c3ccncc3)C2)C1 -102%
O=C(Nc1ccccc1)N1CCCC2(CCNCC2)C1 -45.7%
COc1ccc(Oc2ncc3nc(CCc4ccccc4)c(=O)n(C)c3n2)cc1 -38.6%
O=c1c(-c2cc(F)cc(F)c2)nc2cnc(Oc3ccccc3)nc2n1C[C@H]1CCCO1 -59.7%

Potency, active:
N#Cc1cccc(NC(=O)N2CC3(CCN(C(=O)c4cccc(F)c4)CC3)C2)c1 10000 nM

Potency, inactive:
CC[C@@]12CCCN3CCc4c(n(c5ccccc45)C(=O)C1)[C@H]32

Target: Cytochrome P450 2D6 (Homo sapiens) (UniProt P10635)
Assay: qHTS Assay for Inhibitors and Substrates of Cytochrome P450 2D6 (AID 891; active means well fitted curve in the direction sought with a large enough effect; an effect the other way counts as inactive or inconclusive; further: nearly all actives have a fitted effect of over 60% in size; further: potency means the concentration at half of the fitted maximal effect;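 on activity change, negative = inhibition: luciferin methyl ether substrate demethylated by CYP2D6 with NADPH regeneration; on the % scale 0 is the no-effect control and ±100 the full control effect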)
Conditions: recombinant CYP2D6, luciferin-ME EGE luminescence; series mostly up to 57.1 µM; activity change, negative = inhibition: at the top concentration
Outline: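 Luminescent read-out of luciferin formed by 5 nM human CYP2D6 demethylating 30 uM Luciferin-ME EGE (Km level) over 60 min at room temperature after NADPH regeneration addition. Data normalized to full inhibition by 1.43 uM quinidine.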

Cytochrome P450 2D6 (Homo sapiens), sequence (P10635 whole entry, looked up): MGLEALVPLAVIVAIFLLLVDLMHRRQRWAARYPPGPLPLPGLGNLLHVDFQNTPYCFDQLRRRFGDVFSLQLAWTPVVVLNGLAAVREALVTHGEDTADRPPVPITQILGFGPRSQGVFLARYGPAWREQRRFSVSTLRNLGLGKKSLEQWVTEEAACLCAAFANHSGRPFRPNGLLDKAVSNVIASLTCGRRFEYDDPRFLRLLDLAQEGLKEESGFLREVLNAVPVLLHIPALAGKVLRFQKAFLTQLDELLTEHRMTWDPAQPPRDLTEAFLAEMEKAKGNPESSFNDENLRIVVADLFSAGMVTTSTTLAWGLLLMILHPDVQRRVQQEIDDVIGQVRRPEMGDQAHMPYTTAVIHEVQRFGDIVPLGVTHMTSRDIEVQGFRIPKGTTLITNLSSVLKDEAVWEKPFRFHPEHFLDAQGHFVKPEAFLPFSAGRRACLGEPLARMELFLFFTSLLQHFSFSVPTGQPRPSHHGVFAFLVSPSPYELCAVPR

Potency, active:
CC[C@@]12CCCN3CCc4c(n(c5ccccc45)C(=O)C1)[C@H]32 20 nM and 63.1 nM and 251 nM
c1ccc(C(c2ccccc2)N2CC3(CCNCC3)C2)cc1 2.51 µM

Activity change, negative = inhibition, inactive:
COCC(=O)N1CCC2(CC1)CN(Cc1nccs1)C2 -5.08%
